Screening data (PubChem BioAssay)
IMPase Li inh: cell-permeable IMPase inhibitors with lithium potentiation; 210,000 compounds, 0.35% hits; CHO-M1 cells, IP1 TR-FRET (IP-One), carbachol + lithium; Potency, µM (titrated, usually from 59.4 µM), inactives show top-dose activity, negative = IMPase inhibition, actives largely listed as inhibitors;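 further: IP1 builds up when IMPase is blocked and the TR-FRET signal falls; plate controls were basal vehicle for no effect and high inhibitor control for full effect; nearly all actives have a fitted effect of over 50% in size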
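CHO-M1, 2000 cells/well, 16–30 h culture; cpd + low Li+, 30 min 37C; lysis with d2-IP1/Eu-anti-IP1 Ab, 10 min RT; TR-FRET 665/620 ratio and 620 channel; AC50 via Hill.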
KDM4E inh: blocks human JMJD2E demethylase activity | AID 2147 | B2RXH2 | JMJD2E catalytic domain, FDH-coupled NADH fluorescence (FDH is formaldehyde dehydrogenase) | 230,000 compounds, 1.6% hits | Potency, µM (top dose mostly 57.1 µM), inactives show at the top dose activity change, negative = inhibition, actives largely listed as inhibitors; active means well fitted inhibition curve with a large enough effect, not every such curve was filed as active; inconclusive means small, poorly fitted or top-dose-only effect, or another doubt; inactive means no such curve, though single readings can be large or run the other way;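 further: 0% = wells with enzyme and -100% = buffer wells without enzyme; nearly all actives have a fitted effect of over 50% in size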
Sfp PPTase inh: inhibitors of Bacillus subtilis Sfp phosphopantetheinyl transferase. Q9F4F7. Biochemical Sfp PPTase activity, qHTS. Potency, µM, without a hit: largest response in the series, negative = inhibition, most hits filed as inhibitors. 310,000 compounds, 3.5% hits;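 further: the enzyme is Sfp with the accession as filed and its product quenches rhodamine fluorescence; 0% = enzyme reaction without inhibitor and -100% = no enzyme wells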
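Sfp 15 nM + cpd, 15 min RT; start w/ rhodamine-CoA 5 uM, BHQ-2-YbbR 12.5 uM (final); 50 mM Hepes pH 7.6, 10 mM MgCl2, 0.01% NP-40, 0.01% BSA; read 525/598 nm at 0 and 30 min.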
Epigenetic derep: regulators of epigenetic silencing causing reporter derepression in mouse cells; murine LDR cells, GFP reporter derepression, 30 h; Potency, µM (top dose mostly 53.9 µM), for inactives: top-dose GFP activation, actives largely listed as activators; 280,000 compounds, 0.2% hits; further: % of control where 0% means no effect; nearly all actives have a fitted effect of over 60% in size
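Murine LDR cells carrying a silenced, genomically integrated CMV-driven GFP reporter were exposed to compound for 30 hours at 37 C. After PBS washes, GFP-positive cells (20–120 um objects) were counted by laser-scanning microplate cytometry.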
KAT2A inh: GCN5L2 (KAT2A) acetyltransferase inhibition; Q92830; GCN5L2 HAT assay, ThioGlo1 CoA-SH fluorescence; Potency, µM (series often up to 58.9 µM), without a hit: at the highest dose activity change, negative = inhibition, actives largely listed as inhibitors; 390,000 compounds, 0.21% hits; AID 504327; further: on the % scale 0 is the no-effect control and ±100 the full control effect
Target sequence (Q92830 whole entry, looked up): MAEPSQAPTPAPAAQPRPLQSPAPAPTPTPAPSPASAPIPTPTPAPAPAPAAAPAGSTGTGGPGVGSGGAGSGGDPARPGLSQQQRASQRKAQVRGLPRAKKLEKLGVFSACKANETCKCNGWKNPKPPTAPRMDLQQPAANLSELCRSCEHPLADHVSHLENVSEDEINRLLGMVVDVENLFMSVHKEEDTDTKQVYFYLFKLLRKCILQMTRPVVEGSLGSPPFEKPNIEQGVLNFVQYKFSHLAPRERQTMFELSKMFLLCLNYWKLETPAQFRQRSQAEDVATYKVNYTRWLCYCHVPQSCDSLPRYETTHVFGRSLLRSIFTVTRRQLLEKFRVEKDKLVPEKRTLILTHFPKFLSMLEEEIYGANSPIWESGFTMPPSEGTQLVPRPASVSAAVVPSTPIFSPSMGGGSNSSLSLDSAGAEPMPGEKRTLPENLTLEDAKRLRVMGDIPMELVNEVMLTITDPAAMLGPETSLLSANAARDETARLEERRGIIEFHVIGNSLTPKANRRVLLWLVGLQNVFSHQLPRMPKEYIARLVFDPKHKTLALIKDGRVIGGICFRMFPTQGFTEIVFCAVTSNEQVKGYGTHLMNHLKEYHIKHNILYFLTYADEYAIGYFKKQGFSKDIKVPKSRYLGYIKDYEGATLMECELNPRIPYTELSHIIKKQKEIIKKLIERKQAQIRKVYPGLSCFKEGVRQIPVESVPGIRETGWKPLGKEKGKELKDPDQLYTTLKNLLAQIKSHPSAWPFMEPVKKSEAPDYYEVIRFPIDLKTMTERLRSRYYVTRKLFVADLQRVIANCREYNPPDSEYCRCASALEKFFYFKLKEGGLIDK
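Compounds, pin-transferred from DMSO stocks, meet 20nM GCN5L2 for 15 min before the reaction begins with H3(1-25) peptide (75uM) and acetyl-CoA (70uM). Thiol-reactive ThioGlo1 reports CoA release over 20 min at room temperature.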
NPSR antag: antagonists of human neuropeptide S receptor cAMP signaling; 220,000 compounds, 1% hits; Q6W5P4; Potency, µM (doses to about 38.3 µM), for inactives: at the top dose activity change, negative = inhibition, hits mostly inhibitors; CHO-NPSR cells, cAMP TR-FRET, antagonist mode; AID 1461; further: on the % scale 0 is the no-effect control and ±100 the full control effect; nearly all actives have a fitted effect of over 50% in size
Starred values were filed as active, the others as inactive; ? = inconclusive; nt = not tested or not shown; [ ] = another dose, or the depositor's remark. Most compounds without a hit are left out; they make up all but 3.6% or so of the library. Unless noted, the call rests on the fitted dose curve; in most records, active means well fitted curve in the direction sought with a large enough effect; inconclusive means small, poorly fitted or top-dose-only effect, or another doubt; inactive means no such curve, though single readings can be large; an effect the other way counts as inactive or inconclusive. Potency means the concentration at half of the fitted maximal effect.

SMILES	IMPase Li inh	KDM4E inh	Sfp PPTase inh	Epigenetic derep	KAT2A inh	NPSR antag
CC(=O)Nc1nonc1-c1nnc(SCC(=O)Nc2cc(C)cc(C)c2)n1C	nt	nt	nt	-1%	-3%	nt
[O-]/[N+](=N\O)c1ccccc1	5%	nt	nt	nt	nt	nt
COc1ncc2nc(-c3cc(F)cc(F)c3)c(=O)n(CCc3ccccc3)c2n1	-7%	nt	?	nt	?	nt
O=C(CN(CC1CCCO1)C(=O)CNS(=O)(=O)c1ccccc1)NCc1ccco1 (stereo unspecified)	-2%	-6%	-4%	0%	-6%	-9%
CCOc1ccc(NC(=O)CC2C(=O)N(c3cccc(C)c3)C(=O)N2CCC2=CCCCC2)cc1 (stereo unspecified)	nt	nt	nt	-3%	-8%	nt
COc1ccc2[nH]cc(CCNc3ccnc(-c4ccc(N(C)C)cc4)n3)c2c1	-2%	nt	?	nt	-29%	nt
C=CCn1c(N)c(C(=O)NCc2ccco2)sc1=S	20%[38.3 µM]	7%	-14%	1%	-21%	-5%[46.1 µM]
CCN=C1S/C(=C\c2cn(C(C)=O)nc2-c2ccccc2)C(=O)N1CC	22%	10%	-3%	-1%	-10%	-14%
Cc1cccc(OCC(=O)NC2CCCCCC2)c1C	nt	nt	18%	nt	-5%	nt
COc1ccccc1N1CCN(C(=O)c2ccc(CS(=O)(=O)c3ccccc3OC)o2)CC1	?	3%	-13%	0%	-6%	17%[46.1 µM]
COc1cc(C(C2C(=O)CC(C)(C)CC2=O)C2C(=O)CC(C)(C)CC2=O)ccc1O	nt	nt	56µM*	nt	13%	nt
CCCOc1cccc(C2/C(=C(/O)c3ccc4c(c3)CC(C)O4)C(=O)C(=O)N2CCN2CCOCC2)c1 (stereo unspecified)	nt	nt	3%	nt	-10%	nt
CC(/C=C/c1ccccc1)=N\Nc1nc(-c2ccccc2)cs1	9%	-2%	-2%	-10%	-5%	-25%[46.1 µM]
Cn1c(-c2ccc(=O)[nH]c2)nc2ccccc21	1%	?	18µM*	-6%	2%	-19%
Nc1nc(-c2nn(Cc3ccccc3F)c3ncccc23)ncc1C1CC1	nt	nt	15%	nt	3%	nt
Cc1cc(C)c(C)c(S(=O)(=O)ON2C(=O)c3ccccc3C2=O)c1C	-1%[38.3 µM]	?	22µM*	?	-1%	?
NC(CSS(=O)(=O)O)=N[C@@H]1C[C@H]2CC[C@@H]1C2	-3%	nt	nt	nt	nt	nt
O=C1C(Cl)=C(NC(=O)c2ccccc2)C(=O)C(Cl)=C1NC(=O)c1ccccc1	nt	nt	0.89µM*	nt	?	nt
N#CCCN1CCN(C2=NC(=O)C(=C3CCCCC3)S2)CC1	-19%[38.3 µM]	-2%	-7%	1%	3%	20µM*
CCSc1nc(-c2ccccc2)c(C#N)c(=O)[nH]1	2µM*	-14%	10%	0%	-7%	18%[46.1 µM]
O=c1c(Cl)c2oc3ccccc3nc-2c2ccccc12	17%	3%	14%	22µM*	-4%	-9%
COc1ccccc1N(C)S(=O)(=O)c1ccc(Cl)c(C(=O)NNC(=O)c2ccccc2O)c1	nt	nt	56µM*	nt	-14%	nt
[O-]/C(=C(\C(=S)Nc1cccc2ccccc12)[n+]1ccccc1)c1ccc2c(c1)OCCO2	-6%[38.3 µM]	?	45µM*	-3%	-6%	-15%[46.1 µM]
CCOC(=O)CCN1C(=O)[C@H]2[C@H]3[C@H](O)[C@H](O)C/C(=N/OC/C=C(\C)CCC=C(C)C)[C@H]3CC[C@@H]2C1=O	nt	nt	16%	0%[10.1 µM]	nt	nt
CCOC(=O)c1oc2cccc(OCC(O)CNC(C)C)c2c1C (stereo unspecified)	20%[38.3 µM]	?	28µM*	-2%	-1%	12%[46.1 µM]
SMILES	IMPase Li inh	KDM4E inh	Sfp PPTase inh	Epigenetic derep	KAT2A inh	NPSR antag
C[N+](C)(C)CCCSc1nc2ccccc2[nH]1	-4%	nt	nt	nt	nt	nt
COc1ccc(/C=N/N2CCN(c3ccccc3OC)CC2)cc1OC	5%	-7%	19%	0%	-3%	1%[46.1 µM]
O=C(Nc1cc(Cl)cc2c1[nH]c1cnccc12)c1cccnc1	nt	nt	-15%	nt	3%	nt
COc1cc(NS(=O)(=O)c2ccc([N+](=O)[O-])cc2)c2ncccc2c1	nt	nt	6%	nt	nt	nt
COc1cccc(-c2cn3nc4c(nc3n2)CCCC4)c1	-9%[38.3 µM]	22µM*	79µM*	-1%	-8%	-9%[46.1 µM]
O=C(CSc1nc2c([nH]c3ccccc32)c(=O)n1-c1cccc(C(F)(F)F)c1)N1CCc2ccccc21	nt	nt	nt	?	-12%	nt
CCCCCCCCCCOC(=O)Cn1c(COc2ccc(Cl)cc2)[n+](C)c2ccccc21	nt	nt	25µM*	nt	-19%	nt
O=C1C(Cl)=C(NC2CCc3ccccc32)C(=O)c2ncccc21 (stereo unspecified)	20%	5µM*	45µM*	1%	nt	nt
OC[C@@H]1O[C@H](OC2[C@@H](O)[C@@H](O)[C@@H](O)O[C@@H]2CO)[C@H](O)[C@@H](O)[C@@H]1OC1O[C@H](CO)[C@@H](O)[C@H](O)[C@@H]1O (stereo partly specified)	nt	nt	-6%	nt	6%	nt
Cc1c(C)c2cc(Cl)c(OCc3nn[nH]n3)cc2oc1=O	nt	-1%	79µM*	-5%	-19%	-7%[46.1 µM]
Cc1ccccc1/C=C/C1=NCCN1	5%	18µM*	nt	-2%	-3%	2%[46.1 µM]
